# Measured values: PubChem BioAssay (EPA / NIEHS)
# Inconclusive results are not listed. A structure can be active in one record and inactive in another. The source made the active and inactive calls. How the source made its calls, unless noted: active means hit-call score of the fitted dose curve at least 0.9, where 1 is the maximum; inactive means score below 0.9.
# Experiments:
# [1] = IUF_NPC1_cytotoxicity_72hr: Cytotoxicity Assessment at 72 hours in the Leibniz Research Institute for Environmental Medicine (IUF) Neural Progenitor Cell Proliferation Assay (NPC1) (AID 2284332; active means hit-call score of the fitted dose curve at least 0.9, where 1 is the maximum;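 further: rising LDH signal means more cytotoxicity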)
# Method in brief: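 LDH in supernatant, resazurin→resorufin fluorescence (RFU), 72 h exposure, no re-dosing. Cells: primary hNPC spheres, one per well, EGF+FGF medium, 37C/5% CO2, pH 7.2-7.6. Fit: positive direction vs baseline and dynamic range.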
# [2] = CCTE_Mundy_HCI_iCellGluta_NOG_NeuronCount: CCTE's Neurite Outgrowth Assay in iCellGluta cells for Neuron Count, Mundy Lab (AID 2284340; active means hit-call score of the fitted dose curve at least 0.9, where 1 is the maximum;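 further: cells fixed about 48 h after compound addition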)
# Method in brief: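 Neuron count read by automated high-content imaging of Hoechst 33342 and betaIII-tubulin/Alexa Fluor-488 labelling in human iPSC glutamatergic neurons. Activity fitted relative to DMSO.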
# [3] = CCTE_Mundy_HCI_iCellGluta_NOG_NeuriteCount: CCTE's Neurite Outgrowth Assay in iCellGluta cells for Neurite Count, Mundy Lab (AID 2284342; active means hit-call score of the fitted dose curve at least 0.9, where 1 is the maximum;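 further: chemical exposure about 48 hours starting 2 hours after plating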)
# [4] = CCTE_Deisenroth_H295R-HTRF_384WELL_ESTRADIOL: CCTE's H295R-HTRF Assay Evaluation of Estradiol Concentration, Deisenroth Lab (AID 2284361); conditions: actives raise or lower the signal
# Method in brief: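 Estradiol secreted into medium by H295R adrenocortical cells, quantified by HTRF after 48 h dosing over a nine-point 0.001 - 100 uM final range; gain or loss versus DMSO. Parallel ATP-luminescence viability readout; n=5 experiments.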
# [5] = CCTE_Deisenroth_H295R-HTRF_384WELL_TESTOSTERONE: CCTE's H295R-HTRF Assay Evaluation of Testosterone Concentration, Deisenroth Lab (AID 2284373); conditions: actives raise or lower the signal
# Method in brief: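 Secreted testosterone was quantified by HTRF immunoassay of medium from human adrenocortical H295R cells after 48 h chemical exposure at 0.001–100 uM final. Gain or loss was fitted against DMSO. ATP-based viability was read on matched wells, five experimental replicates.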
# [6] = CCTE_Deisenroth_H295R-HTRF_384WELL_CTOX: Cytotoxicity Assessment in CCTE's H295R-HTRF Assay, Deisenroth Lab (AID 2284380; active means hit-call score of the fitted dose curve at least 0.9, where 1 is the maximum)
# Method in brief: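 Luminescent ATP viability readout (CellTiter-Glo 2.0), multiplexed on plates used for hormone sampling, after 48 h chemical exposure. Human H295R cells; final concentrations 0.001–100 uM in nine steps, technical triplicates, five experiments; DMSO baseline.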
# SERPINA7 (gene 6906) = test: CCTE_GLTED_hTBG: CCTE's human Thyroxine-binding Globulin (TBG) Inhibition Assay, Great Lakes Toxicology and Ecology Division (GLTED) Lab (AID 2284343; active means hit-call score of the fitted dose curve at least 0.9, where 1 is the maximum;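 further: active chemicals lower fluorescence versus DMSO baseline by displacing probe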)
# Method in brief: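 Fluorescence (ex 380/em 475) reports ANSA displaced from human TBG after a 2 h incubation with test chemical, without cells. Loss of signal indicates displacement, with DMSO serving as baseline.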
# [7] = Tanguay_ZF_120hpf_MO24: Oregon State University Tanguay Lab 24 Hour Post-fertilization zebrafish Assay for Mortality (AID 2284389)
# Method in brief: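 Embryo death at 24 hpf was recorded as present or absent in Tropical 5D zebrafish, dechorionated at 4 hpf and dosed statically from 6 hpf (28C, 0.64% DMSO); 5 uM trimethyltin chloride served as positive control.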
# [8] = Tanguay_ZF_120hpf_DP24: Oregon State University Tanguay Lab 24 Hour Post-fertilization zebrafish Assay for Delayed Development (AID 2284390)
# Method in brief: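 Scored at 24 hpf as a binary present/absent call of delayed development by brightfield, with dead embryos not assessed. Embryos (5D wild type, chorion removed with pronase at 4 hpf) dosed statically from 6 hpf at 28 C in 0.64% DMSO.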
# [9] = Tanguay_ZF_120hpf_CRAN: Oregon State University Tanguay Lab 120 Hour Post-fertilization zebrafish Assay for Craniofacial Malformation (AID 2284397)
# Method in brief: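 Scoring of craniofacial malformation as a binary endpoint was done at 120 hpf by brightfield microscopy and was not done in dead embryos. Exposure was static, starting at 6 hpf, in dechorionated wild-type embryos held singly at 28C with 0.64% DMSO final.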
# [10] = Tanguay_ZF_120hpf_AXIS: Oregon State University Tanguay Lab 120 Hour Post-fertilization zebrafish Assay for Axial Malformation (AID 2284398)
# Method in brief: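 Scoring was binary (present or absent) for body-axis defects, judged by brightfield imaging at 120 hpf in surviving larvae. Exposure was static at 28C from 6 hpf in chorion-free 5D wild-type embryos, with 0.64% DMSO vehicle.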
# [11] = Tanguay_ZF_120hpf_MORT: Oregon State University Tanguay Lab 120 Hour Post-fertilization zebrafish Assay for Mortality (AID 2284399)
# Method in brief: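 Mortality, recorded present/absent via brightfield imaging at 24 and 120 hpf, in 5D zebrafish embryos exposed statically from 6 hpf after pronase chorion removal. Exposure at 28C, 0.64% DMSO vehicle, DMSO baseline.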
# [12] = Tanguay_ZF_120hpf_EDEM: Oregon State University Tanguay Lab 120 Hour Post-fertilization zebrafish Assay for Edema Malformation (AID 2284400)
# Method in brief: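 Edema recorded as a binary endpoint under brightfield at 120 hpf, excluding embryos that died. Exposure was static, sealed, 28C, from 6 hpf in dechorionated wild-type larvae, final DMSO 0.64%, DMSO as baseline.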
# [13] = Tanguay_ZF_120hpf_MUSC: Oregon State University Tanguay Lab 120 Hour Post-fertilization zebrafish Assay for Muscle Malformation (AID 2284401)
# Method in brief: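 Scored as a binary brightfield endpoint at 120 hpf, fitted versus DMSO. Single dechorionated wild-type (Tropical 5D) zebrafish embryos per well, statically exposed at 28C from 6 hpf onward with final DMSO 0.64%.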
# [14] = Tanguay_ZF_120hpf_BRN: Oregon State University Tanguay Lab 120 Hour Post-fertilization zebrafish Assay for Brain Region Malformation (AID 2284402)
# Method in brief: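 Binary brightfield scoring of brain malformation at 120 hpf in 5D wild-type larvae, chorion removed with pronase at 4 hpf. Static exposure began at 6 hpf, 28C, sealed plates, DMSO 0.64% (vol/vol) as vehicle baseline.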
# [15] = Tanguay_ZF_120hpf_TCHR: Oregon State University Tanguay Lab 120 Hour Post-fertilization zebrafish Assay for Touch Responsive (AID 2284403)
# Method in brief: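 Binary touch-response calls are made at 120 hpf in 5D wild-type zebrafish larvae. These larvae were dechorionated with pronase and exposed singly from 6 hpf in sealed, dark plates at 28 °C with 0.64% DMSO final; dead embryos are excluded.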
# [16] = Tanguay_ZF_120hpf_ANY: Oregon State University Tanguay Lab 120 Hour Post-fertilization zebrafish Assay for Any Mortality and Malformation (AID 2284404)
# Method in brief: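 Dechorionated Tropical 5D wild-type embryos, one per well from 6 hpf, static exposure in sealed, dark plates at 28C until 120 hpf, 0.64% DMSO final. Brightfield scoring of mortality and malformations as binary presence/absence, pooling 13 morphology endpoints.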
structure (smiles),measurement,setting,value
CNC(=O)CSP(=S)(OC)OC,outcome,[1],inactive
same,outcome,[2],inactive
same,outcome,[3],inactive
same,outcome,[4],inactive
same,outcome,[5],inactive
same,outcome,[6],inactive
CCN(CC)C(=O)SCc1ccc(Cl)cc1,AC50,SERPINA7 (gene 6906),22.4 µM (active)
COP(=S)(OC)Oc1ccc([N+](=O)[O-])cc1,outcome,[1],inactive
same,outcome,[2],inactive
same,AC50,[3],23.4 µM (active)
O=C(NC(=O)c1c(F)cccc1F)Nc1ccc(OC(F)(F)C(F)OC(F)(F)F)c(Cl)c1 (stereo unspecified),AC50,SERPINA7 (gene 6906),25 µM (active)
O=S1OCC2C(CO1)C1(Cl)C(Cl)=C(Cl)C2(Cl)C1(Cl)Cl (stereo unspecified),outcome,[1],inactive
same,AC50,[2],13.8 µM (active)
same,AC50,[3],23 µM (active)
O=C(O)COc1ccc(Cl)cc1Cl,outcome,[1],inactive
same,outcome,[3],inactive
C[C@H]1[C@H](c2ccc(Cl)cc2)SC(=O)N1C(=O)NC1CCCCC1,AC50,SERPINA7 (gene 6906),2.63 µM (active)
CC1(C)C(C=C(Cl)Cl)C1C(=O)OC(C#N)c1ccc(F)c(Oc2ccccc2)c1 (stereo unspecified),outcome,[1],inactive
same,AC50,[2],49.9 µM (active)
same,outcome,[2],inactive
same,AC50,[3],22.3 µM (active)
same,outcome,[3],inactive
CC[C@H](C)[C@H]1O[C@]2(C=C[C@@H]1C)C[C@@H]1C[C@@H](C/C=C(\C)[C@@H](O[C@H]3C[C@H](OC)[C@@H](O[C@H]4C[C@H](OC)[C@@H](O)[C@H](C)O4)[C@H](C)O3)[C@@H](C)/C=C/C=C3\CO[C@@H]4[C@H](O)C(C)=C[C@@H](C(=O)O1)[C@]34O)O2 (tested in a mixture with another compound),outcome,[1],inactive
same,AC50,[2],3.77 µM (active)
same,AC50,[3],3.36 µM (active)
O=[N+]([O-])/N=C1\NCCN1Cc1ccc(Cl)nc1,outcome,[1],inactive
same,outcome,[2],inactive
same,outcome,[3],inactive
CCCN(CCC)c1c([N+](=O)[O-])cc(C(F)(F)F)cc1[N+](=O)[O-],AC50,SERPINA7 (gene 6906),5.16 µM (active)
O=C(O)C(F)(F)C(F)(F)C(F)(F)C(F)(F)C(F)(F)C(F)(F)C(F)(F)F,outcome,[1],inactive
same,outcome,[2],inactive
same,outcome,[3],inactive
same,outcome,[7],inactive
same,outcome,[8],inactive
same,outcome,[9],inactive
same,outcome,[10],inactive
same,outcome,[11],inactive
same,outcome,[12],inactive
same,outcome,[13],inactive
same,outcome,[14],inactive
same,outcome,[15],inactive
same,outcome,[16],inactive
Clc1ccccc1-c1nnc(-c2ccccc2Cl)nn1,AC50,SERPINA7 (gene 6906),0.23 µM (active)
COP(=O)(OC)OC=C(Cl)Cl,outcome,[1],inactive
same,outcome,[2],inactive
same,AC50,[3],49 µM (active)
